GPR151 activ: activates the human receptor GPR151; 1% of 650,000 active; activation, % at 11.2 µM; PathHunter beta-arrestin GPR151 cells, luminescence; AID 1508602; in the data active = activation above about 4.9%;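 note: 0% = median of compound wells and 100% = cells with positive control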
MITF inh: blocks human microphthalmia-associated transcription factor; O75030; inhibition, % at 2.6 µM; 0.91% of 650,000 active; AlphaScreen MITF homodimerization, bead proximity signal; in the data active = inhibition above about 50%;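 note: 0% = vehicle wells with protein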
Target sequence (O75030 whole entry, looked up): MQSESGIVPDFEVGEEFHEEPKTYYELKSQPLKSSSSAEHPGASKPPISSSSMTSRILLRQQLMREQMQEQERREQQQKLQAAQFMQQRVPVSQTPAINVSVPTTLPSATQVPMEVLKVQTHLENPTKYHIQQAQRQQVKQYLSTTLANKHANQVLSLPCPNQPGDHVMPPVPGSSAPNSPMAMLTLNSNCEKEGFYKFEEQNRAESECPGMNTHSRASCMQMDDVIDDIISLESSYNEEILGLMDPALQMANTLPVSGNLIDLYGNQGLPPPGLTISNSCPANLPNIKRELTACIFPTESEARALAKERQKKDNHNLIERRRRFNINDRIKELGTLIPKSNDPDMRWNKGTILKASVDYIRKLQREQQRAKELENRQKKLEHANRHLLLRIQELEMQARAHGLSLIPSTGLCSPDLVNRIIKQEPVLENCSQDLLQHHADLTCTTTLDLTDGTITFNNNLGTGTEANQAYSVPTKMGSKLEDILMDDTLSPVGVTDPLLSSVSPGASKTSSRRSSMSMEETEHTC
TEAD-YAP block: TEAD-YAP interaction inhibition. AID 1259422. 1.4% of 640,000 active. inhibition, % at 9.12 µM. HEK-TIYL cells, TEAD-Gal4/YAP UAS-luciferase luminescence; in the data active = inhibition above about 32%;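 note: 0% = median of test compound wells and 100% = reference inhibitor wells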
FBW7 act: activators of human E3 ligase FBW7. 0.13% of 650,000 active. normalized activity (activation), % at 26.1 µM. AlphaScreen FBW7–phospho-cyclin E peptide binding, activator screen; in the data active = normalized activity above about 1.9%;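 note: purified mutant Fbw7 with reduced substrate affinity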
MITF confirm: confirmation of human MITF inhibitors; 16% of 4,700 active; AID 1259372; AlphaScreen MITF homodimerization, biotin/His-MITF beads; shares compounds with MITF inh; inhibition, % at 2.6 µM;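 active = inhibition above a cutoff derived from the DMSO control wells, cut at about 28% in these data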;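 note: 0% = MITF dimer wells with DMSO only; inhibitors lower the bead chemiluminescence by keeping MITF from dimerizing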
AS interf DR: AlphaScreen optical interference, dose response counter-screen; shares compounds with MITF inh; AlphaScreen optical interference counterscreen, cell-free; IC50, µM; 6% of 480 active; call rule not given here
AlphaScreen intf2: optically interferes with AlphaScreen signal. 7.6% of 4,700 active. AID 1259376. shares compounds with MITF inh. LysRS AlphaScreen counterscreen, signal interference, triplicate. inhibition, % at 2.6 µM;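 active = inhibition above a cutoff derived from the DMSO control wells, cut at about 30% in these data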
* hit, by the source's call; / = not tested or not shown. A selection: hits, their analogues and other compounds. The true share with any hit is near 3.5%.

SMILES	GPR151 activ	MITF inh	TEAD-YAP block	FBW7 act	MITF confirm	AlphaScreen intf2	others
O=[N+]([O-])c1ccccc1S(=O)(=O)N1CCN(Cc2ccc(Cl)cc2)CC1	-1	73*	4	0	16	13
O=C(NCC(c1ccsc1)N1CCCCCC1)c1c(F)cccc1F (stereo not given)	1	84*	-2	0	-17	-4
CC12CCC(C(=O)N(NC(=O)CCc3ccccc3)C1=O)C2(C)C (stereo not given)	3	65*	12	0	-4	11
CN(C)CC#CCOC(c1ccccc1)c1ccccc1	-1	5	-1	0	/	/
CCn1c(C(=O)NCc2ccccn2)cc2oc3ccccc3c21	0	3	-3	0	/	/
COc1ccccc1CN1CCN(Cc2ccccc2C(F)(F)F)CC1	-2	70*	9	0	-7	1
O=C(c1ccc(Cl)s1)N(Cc1ccsc1)C1CC1	0	-7	1	0	/	/
CCN(O)C(=O)Nc1cccc(Cl)c1	0	70*	-6	0	-7	-5
O=C(CNC1CCCCC1)Nc1ccccc1N1CCOCC1	0	55*	-7	0	7	14
Cc1ccc(C)c(CN2CCN(CCOCCO)CC2)c1	-1	81*	-1	0	17	8
Cc1ccc(NC(=O)N[C@H]2C[C@H]3C(=O)N[C@@H](CO)C(=O)N3C2)cc1Cl	-1	8	2	1	/	/
COc1cccc(NC(=O)c2cnc(SCC(=O)N3CCN(c4ccccc4)CC3)n(C)c2=O)c1	-2	-7	36*	0	/	/
COc1ccccc1CNC(=O)/C=C/c1ccccc1[N+](=O)[O-]	0	10	16	0	/	/
CC(C)(C)OC(=O)N1CCC(c2nc3c(nnn3Cc3ccccc3F)c(=O)[nH]2)CC1	-2	21	-3	1	/	/
COc1ccc(CCn2c(C)c(C(C)=O)c3cc(OC(=O)c4cccc(Cl)c4)ccc32)cc1OC	-1	-2	-6	0	/	/
CN(C)CCCOc1cccc(Oc2ccccc2)c1	1	62*	1	0	1	12
CCNc1nc(NCC)nc(N2N=C(C)CC2=O)n1	0	71*	8	0	41*	66*
CCN(c1ccccc1)c1cc(N2CCOCC2)c2nonc2c1[N+](=O)[O-]	1	5	0	0	/	/
CC(C)c1ccc(/C=C/C(=O)Nc2nn[nH]n2)cc1	1	52*	-21	1	9	13
CC1=CC(C)(C)N(C(=O)CNCCCN2CCOCC2)c2cc(C)ccc21	-1	56*	-1	0	6	17
COc1ccccc1CN[C@H]1C[C@H]2C(=O)N[C@H](CO)C(=O)N2C1	0	17	-5	0	/	/
CN(C)CCNC(=S)N1CCN(S(=O)(=O)c2ccccc2[N+](=O)[O-])CC1	4	73*	7	0	-2	9
Cc1nc(NCCCN(C)C)c2c3c(sc2n1)CCCC3	-1	51*	-8	0	14	13
CCOC(=O)N1CCc2c(sc(NC(=O)C(C)(C)C)c2C(N)=O)C1	1	-1	1	0	/	/
COc1ccccc1NC(=O)[C@H](CSCc1ccccc1)N1Cc2ccccc2C1=O	0	9	11	0	/	/
SMILES	GPR151 activ	MITF inh	TEAD-YAP block	FBW7 act	MITF confirm	AlphaScreen intf2	others
CCCC(CCC)c1nc2ccncc2[nH]1	4	52*	-5	0	-1	7
O=C(OCc1ccccc1)N1CCN2C(=O)[C@@H]3CCCN3C(=O)[C@H]2C1	1	2	-5	0	/	/
CC(=O)N(c1ccccc1)c1nc(-c2noc(C)n2)ns1	0	-10	-34	0	/	/
COc1cccc(CNC(=O)c2cc3c(C)nc4ccccc4c3o2)c1	0	2	25	0	/	/
COc1cccc(OC)c1C(=O)N1CCN(Cc2ccccc2C(F)(F)F)CC1	0	52*	-3	0	-17	8
COc1cc(-c2[nH]nc3c2C(c2ccc4c(c2)OCO4)C(C#N)=C(N)O3)cc(OC)c1OC (stereo not given)	1	66*	15	0	-6	-5
Cc1ccsc1CN1CCN(Cc2ccc3c(c2)OCO3)CC1	0	56*	0	0	2	5
COc1cc(Nc2nc(SCC(=O)NCC3CCCO3)nc3ccccc23)cc(OC)c1 (stereo not given)	0	60*	5	0	-12	-8
CCC(C)(C)c1ccc(OCCOCCn2cncn2)c(Cl)c1	2	67*	8	0	0	3
O=C(CN1CCCCC1)N/N=C/c1cccc2ccccc12	0	6	-7	0	/	/
CCOC(=O)c1c(NC(=O)c2ccc([N+](=O)[O-])cc2)sc(C(N)=O)c1C	0	10	1	0	/	/
COc1ccccc1NC(=O)CC(C(=O)O)N(C)C (stereo not given)	3	15	9	0	/	/
CNC(=O)Nc1ccc(C(C)(C)C)c(C)c1	-2	-7	-26	0	/	/
COCCCNCCOc1ccc2ccccc2c1Br	0	59*	-4	0	7	18
O=C(O)CCCCCn1c(SCc2nc3ccccc3[nH]2)nc2ccsc2c1=O	0	61*	-6	0	-11	-7
COc1cc(C)c2c(c1C=O)Oc1c(c(C)c(O)c3c1C(O)OC3=O)OC2=O (stereo not given)	-2	74*	-18	0	84*	2	AS interf DR=>6.5
OCCOCCN1CCN(Cc2ccc(Br)cc2)CC1	2	-9	11	0	/	/
O=C(NCc1ccccc1)N1CCN2C(=O)[C@@H]3CCCN3C(=O)[C@H]2C1	0	77*	2	0	74*	-9	AS interf DR=>6.5
Cc1ccc(NC(=O)C(Cc2c[nH]c3ccccc23)NC(=O)OC(C)(C)C)cc1 (stereo not given)	0	62*	7	0	1	12
COc1ccc(C(=O)N2CCN(Cc3ccco3)CC2)cc1	1	55*	-4	0	-13	6
CC(=O)Nc1ccc(Nc2cc(-c3ccc(C(=O)NC4CC4)cc3)ncn2)cc1	0	6	-9	0	/	/
Clc1cc(Cl)c2c(c1)C1C=CCC1C(c1ccccc1)N2 (stereo not given)	0	12	10	0	/	/
COC(=O)CCC(=O)Nc1sc(C)c(C)c1C(N)=O	1	2	-5	0	/	/
Cc1nnc2c(NCc3ccco3)nc3ccccc3n12	2	7	-7	0	/	/
